Inconclusive results are not listed. Calls of active or inactive are those of the source. Unless noted, calls come from the whole dose curve.
Experiments:
[1] = Nuclear factor erythroid 2-related factor 2/antioxidant responsive element (Nrf2/ARE) small molecule agonists: qHTS cell viability counter screen in human keratinocytes (AID 1919968; active = well fitted curve in the direction sought with a large enough effect in the repeat runs; an effect the other way counts as inactive or inconclusive; note: nearly all actives have a fitted effect of over 55% in size)
Summary of the method: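 KeratinoSens cells (HaCaT keratinocytes stably carrying an ARE-luciferase reporter) were seeded at 1,500 cells/well and rested 5 h at 37 C/5% CO2. They were then exposed to compounds in DMSO for 23 h. Viability was read by CellTiter-Fluor fluorescence after 1 h.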

[2] = target: Gonadotropin-releasing hormone receptor (Homo sapiens) (UniProt P30968); assay: Human gonadotropin-releasing hormone receptor (GnRHR) small molecule agonists, calcium flux assay in GnRHR-HEK293 cells (AID 1920063); note: nearly all actives have a fitted effect of over 35% in size
Sequence of Gonadotropin-releasing hormone receptor (Homo sapiens) (P30968 whole entry, looked up): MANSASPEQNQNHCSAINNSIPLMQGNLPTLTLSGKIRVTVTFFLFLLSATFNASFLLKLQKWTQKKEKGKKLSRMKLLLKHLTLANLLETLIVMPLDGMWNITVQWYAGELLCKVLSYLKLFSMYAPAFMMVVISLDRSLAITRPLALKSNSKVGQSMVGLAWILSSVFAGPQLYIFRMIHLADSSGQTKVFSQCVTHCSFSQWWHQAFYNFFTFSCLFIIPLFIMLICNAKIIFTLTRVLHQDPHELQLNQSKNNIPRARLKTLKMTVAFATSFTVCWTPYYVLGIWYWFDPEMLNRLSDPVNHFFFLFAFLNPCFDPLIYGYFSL
Summary of the method: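 HEK293 cells stably expressing human GnRHR were plated 18 h at 37 °C, loaded with calcium dye 1 h at 37 °C, then given compound in agonist mode; fluorescence (Ex/Em 480/540) read kinetically for 3 min at 1 s intervals.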

[3] = target: KiSS-1 receptor (Homo sapiens) (UniProt Q969F8); assay: Human kisspeptin (KISS1R) small molecule agonists, calcium flux assay in KISS1R-HEK293 cells (AID 1920064; active = well fitted curve in the direction sought with a large enough effect in the repeat runs; an effect the other way counts as inactive or inconclusive)
Sequence of KiSS-1 receptor (Homo sapiens) (Q969F8 whole entry, looked up): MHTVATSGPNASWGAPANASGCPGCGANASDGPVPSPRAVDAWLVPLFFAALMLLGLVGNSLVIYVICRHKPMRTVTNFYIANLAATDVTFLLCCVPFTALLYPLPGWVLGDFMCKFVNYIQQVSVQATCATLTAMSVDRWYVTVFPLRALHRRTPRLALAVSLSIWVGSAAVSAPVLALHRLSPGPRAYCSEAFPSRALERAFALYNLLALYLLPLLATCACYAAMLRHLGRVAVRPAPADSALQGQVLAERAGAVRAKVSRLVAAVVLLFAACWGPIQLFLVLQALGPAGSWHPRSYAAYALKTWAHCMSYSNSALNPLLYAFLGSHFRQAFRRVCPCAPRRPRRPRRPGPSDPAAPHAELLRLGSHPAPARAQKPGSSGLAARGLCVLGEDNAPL
Summary of the method: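 HEK293 cells stably expressing human KISS1R were plated 18 h at 37 °C, loaded with calcium dye for 1 h at 37 °C, then given compound by pin tool. Fluorescence (Ex/Em 480/540) was read kinetically for 3 min.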

[4] = G protein-coupled receptor (GPCR) small molecule agonists, calcium flux assay: HEK293 wild type cell line counter screen (AID 1920065)
Summary of the method: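 Cells were plated and cultured 18 h at 37 C/5% CO2, then loaded with calcium dye for 1 h at 37 C. Compounds in DMSO were pin-transferred in agonist mode, and fluorescence (Ex/Em 480/540) was read kinetically for 3 min at 1 s intervals.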

[5] = p53 small molecule agonists, cell-based qHTS assay with rat liver microsomes (AID 1963578)
Summary of the method: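 Metabolic activation is supplied by rat liver microsomes with NADPH (each 0.5 mg/mL final). p53RE-bla cells incubate with compound 16 h at 37 C; reporter activity is measured by LiveBLAzer fluorescence.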

[6] = p53 small molecule agonists, cell-based qHTS assay with human liver microsomes: qHTS cell viability counter screen (AID 1963579); note: nearly all actives have a fitted effect of over 45% in size
Summary of the method: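 After the 460/530 nm beta-lactamase read, CellTiter-Glo was added to the same wells and luminescence measured after 30 min at room temperature, giving viability of p53RE-bla cells treated 16 h with compounds plus microsomes and NADPH.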

[7] = p53 small molecule agonists, cell-based qHTS assay with rat liver microsomes: qHTS cell viability counter screen (AID 1963580); note: nearly all actives have a fitted effect of over 45% in size
Summary of the method: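 In HCT-116 cells carrying a p53 response element-bla reporter, compounds were metabolically activated in situ by rat liver microsomes with NADPH over 16 h. Cell ATP content then served as the cytotoxicity measure.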

[8] = p53 small molecule agonists, cell-based qHTS assay: qHTS cell viability counter screen (AID 1963581); note: nearly all actives have a fitted effect of over 45% in size
Summary of the method: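 p53RE-bla HCT-116 cells were exposed to compounds for 16 h at 37 C; after the beta-lactamase FRET read in the same wells, CellTiter-Glo was added and luminescence (intracellular ATP) read after 30 min at room temperature.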

[9] = p53 small molecule agonists, cell-based qHTS assay (AID 1963582; active = well fitted activation curve with a large enough effect in the signal ratio in the repeat runs, not every such curve was filed as active; the % refers to the signal ratio)
Summary of the method: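 p53RE-bla beta-lactamase reporter cells rested 5 h at 37 C/5% CO2, then received compounds in DMSO by pin transfer and were incubated 16 h at 37 C. LiveBLAzer B/G FRET substrate was loaded for 2 h at room temperature before fluorescence reading.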

[10] = target: 5-hydroxytryptamine receptor 2A (Homo sapiens) (UniProt P28223); assay: 5-hydroxytryptamine receptor 2A (HTR2A) small molecule antagonists, cell-based qHTS assay (AID 1963586); note: nearly all actives have a fitted effect of over 45% in size
Sequence of 5-hydroxytryptamine receptor 2A (Homo sapiens) (P28223 whole entry, looked up): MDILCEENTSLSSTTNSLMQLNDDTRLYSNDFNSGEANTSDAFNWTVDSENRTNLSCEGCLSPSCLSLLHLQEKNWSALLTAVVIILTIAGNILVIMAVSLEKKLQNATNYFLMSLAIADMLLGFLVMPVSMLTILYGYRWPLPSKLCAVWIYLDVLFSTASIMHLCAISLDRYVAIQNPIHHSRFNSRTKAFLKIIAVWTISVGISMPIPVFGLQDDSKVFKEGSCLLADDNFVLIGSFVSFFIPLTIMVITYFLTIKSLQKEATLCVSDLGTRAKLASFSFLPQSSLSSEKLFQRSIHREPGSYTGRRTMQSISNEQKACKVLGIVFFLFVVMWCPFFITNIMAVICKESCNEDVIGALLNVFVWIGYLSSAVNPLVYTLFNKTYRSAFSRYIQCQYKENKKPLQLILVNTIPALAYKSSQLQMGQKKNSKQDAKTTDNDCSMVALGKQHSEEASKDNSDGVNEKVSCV
Summary of the method: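 Antagonist-mode intracellular calcium assay: DOI (4 nM) added after 5 min compound pre-incubation at room temperature to dye-loaded HTR2A-CHO cells. Fluorescence followed for 3 min, sampled every second.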

[11] = target: 5-hydroxytryptamine receptor 2A (Homo sapiens) (UniProt P28223); assay: 5-hydroxytryptamine receptor 2A (HTR2A) small molecule agonists, cell-based qHTS assay (AID 1963587); note: nearly all actives have a fitted effect of over 30% in size
Summary of the method: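 HTR2A-CHO cells, plated 18 h at 37 C/5% CO2, dye-loaded 1 h at 37 C; compounds in DMSO added by pin tool (agonist mode). Intracellular calcium flux read as kinetic fluorescence on FDSS over 2 min at 1 s intervals.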

[12] = target: Muscarinic acetylcholine receptor M1 (Homo sapiens) (UniProt P11229); assay: Cholinergic receptor muscarinic 1 (CHRM1) small molecule antagonists, cell-based qHTS assay (AID 1963588); note: nearly all actives have a fitted effect of over 40% in size
Sequence of Muscarinic acetylcholine receptor M1 (Homo sapiens) (P11229 whole entry, looked up): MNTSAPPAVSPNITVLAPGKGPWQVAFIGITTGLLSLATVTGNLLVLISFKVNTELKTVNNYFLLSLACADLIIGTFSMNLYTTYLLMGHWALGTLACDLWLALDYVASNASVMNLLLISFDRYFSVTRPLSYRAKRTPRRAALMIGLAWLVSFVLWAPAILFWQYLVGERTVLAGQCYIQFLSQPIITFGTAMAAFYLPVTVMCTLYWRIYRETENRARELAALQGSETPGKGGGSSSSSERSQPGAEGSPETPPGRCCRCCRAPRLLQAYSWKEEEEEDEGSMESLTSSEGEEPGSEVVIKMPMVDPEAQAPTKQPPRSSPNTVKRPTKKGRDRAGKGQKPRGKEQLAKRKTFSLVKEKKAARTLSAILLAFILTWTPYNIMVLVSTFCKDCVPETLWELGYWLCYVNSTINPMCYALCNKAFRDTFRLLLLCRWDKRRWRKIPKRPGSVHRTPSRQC
Summary of the method: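 CHRM1-CHO calcium-flux assay, antagonist mode. Cells were seeded 18 h, dye-loaded 1 h at 37 C and given compound for 5 min at RT, then acetylcholine was added at 50nM. FDSS fluorescence was read 3 min; 15 concentrations, three runs.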

[13] = target: Muscarinic acetylcholine receptor M1 (Homo sapiens) (UniProt P11229); assay: Cholinergic receptor muscarinic 1 (CHRM1) small molecule agonists, cell-based qHTS assay (AID 1963589); note: nearly all actives have a fitted effect of over 35% in size
Summary of the method: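 CHO cells stably expressing human CHRM1, seeded 18 h at 37 C/5% CO2, dye-loaded 1 h at 37 C, then given compound in agonist mode; intracellular calcium fluorescence read kinetically at 1 s intervals. Fifteen concentrations, three independent runs.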

[14] = cAMP Responsive Elements (CRE) small molecule agonists, cell-based qHTS assay (AID 1963590)
Summary of the method: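 CRE-bla HEK 293T cells in DMEM with 10% dialyzed FBS, NEAA, pyruvate and 25 mM HEPES were plated 18 h at 37 C/5% CO2, then exposed to compounds in DMSO for 3 h before LiveBLAzer B/G FRET substrate addition.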

[15] = cAMP Responsive Elements (CRE) small molecule antagonists, cell-based qHTS assay (AID 1963591; active = well fitted inhibition curve with a large enough effect in the signal ratio in the repeat runs, not every such curve was filed as active; the % refers to the signal ratio)
Summary of the method: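 CRE-bla HEK293T cells were plated 18 h at 37 °C/5% CO2, pinned with compound in DMSO, then stimulated with NKH477 at 0.25 uM final for 3 h. LiveBLAzer B/G FRET substrate was added and plates incubated 2 h at room temperature.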

[16] = target: Beta-2 adrenergic receptor (Homo sapiens) (UniProt P07550); assay: Adrenergic beta2 receptor (ADRB2) small molecule antagonists, cell-based qHTS assay (AID 1963592); note: series mostly up to about 92 µM; nearly all actives have a fitted effect of over 50% in size
Sequence of Beta-2 adrenergic receptor (Homo sapiens) (P07550 whole entry, looked up): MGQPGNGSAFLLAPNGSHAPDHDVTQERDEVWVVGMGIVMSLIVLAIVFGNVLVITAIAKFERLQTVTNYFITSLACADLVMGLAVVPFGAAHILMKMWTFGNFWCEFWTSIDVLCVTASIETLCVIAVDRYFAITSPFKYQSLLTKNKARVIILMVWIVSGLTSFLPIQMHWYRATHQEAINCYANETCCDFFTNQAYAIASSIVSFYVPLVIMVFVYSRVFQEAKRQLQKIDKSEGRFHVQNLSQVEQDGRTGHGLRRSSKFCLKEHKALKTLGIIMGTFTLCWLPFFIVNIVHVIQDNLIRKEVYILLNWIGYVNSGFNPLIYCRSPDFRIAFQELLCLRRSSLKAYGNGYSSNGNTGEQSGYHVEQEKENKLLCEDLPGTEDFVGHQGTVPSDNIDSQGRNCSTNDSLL
Summary of the method: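 Cells (CHO, stable ADRB2 overexpression) incubated 18-20hr at 37C; compounds added from DMSO; agonist mix (1nM isoproterenol, 100uM IBMX, 25uM Ro-20-1724) added; 0.5hr RT; d2-cAMP and anti-cAMP-cryptate added; 1hr RT; 665/615 nm read.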

[17] = target: D(2) dopamine receptor (Homo sapiens) (UniProt P14416); assay: Dopamine D2 receptor (DRD2) small molecule agonists, cell-based qHTS assay (AID 1963594); note: nearly all actives have a fitted effect of over 35% in size
Sequence of D(2) dopamine receptor (Homo sapiens) (P14416 whole entry, looked up): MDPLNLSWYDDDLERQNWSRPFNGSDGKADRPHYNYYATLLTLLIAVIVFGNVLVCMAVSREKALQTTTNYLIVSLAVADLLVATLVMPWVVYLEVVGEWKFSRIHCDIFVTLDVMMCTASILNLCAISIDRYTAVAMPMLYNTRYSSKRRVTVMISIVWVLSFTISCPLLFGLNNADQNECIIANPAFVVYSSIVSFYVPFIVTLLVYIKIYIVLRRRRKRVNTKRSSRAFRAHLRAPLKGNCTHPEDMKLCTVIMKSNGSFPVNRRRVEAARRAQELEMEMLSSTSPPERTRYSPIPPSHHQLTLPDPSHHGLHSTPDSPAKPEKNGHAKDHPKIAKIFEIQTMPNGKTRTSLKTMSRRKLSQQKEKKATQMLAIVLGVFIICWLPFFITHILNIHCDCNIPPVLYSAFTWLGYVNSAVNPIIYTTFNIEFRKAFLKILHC
Summary of the method: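 HEK293 cells stably expressing DRD2 were cultured 24 h at 37 C, then given Ro20-1724 (0.1 mM final) and compounds for 10 min at room temperature. NKH477 (200nM) was then added for 30 min. cAMP was read by HTRF.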

[18] = target: D(2) dopamine receptor (Homo sapiens) (UniProt P14416); assay: Dopamine D2 receptor (DRD2) small molecule antagonists, cell-based qHTS assay (AID 1963595; active = well fitted inhibition curve with a large enough effect in the signal ratio in the repeat runs, with a control signal flat; the % refers to the signal ratio)
Summary of the method: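 In this cell-based antagonist screen, compounds act for 10 min at room temperature before a 30 min challenge with 12 nM quinpirole and 200 nM NKH477. cAMP is quantified by HTRF competition in DRD2-HEK293 cells containing 0.1 mM Ro20-1724.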

[19] = target: Beta-2 adrenergic receptor (Homo sapiens) (UniProt P07550); assay: Adrenergic beta2 receptor (ADRB2) small molecule agonists, cell-based qHTS assay (AID 1963593);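 note: CHO cells stably overexpressing human ADRB2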
Summary of the method: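 CHO cells stably over-expressing ADRB2 were plated overnight at 37C, then dosed with compounds plus a stimulation mix containing 100uM IBMX and 25uM Ro-20-1724 for 0.5hr at room temperature. cAMP was measured by HTRF competition, 1hr.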

[20] = p53 small molecule agonists, cell-based qHTS assay with human liver microsomes (AID 1963577);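 note: p53 response element beta-lactamase reporter cells with liver microsomes plus NADPH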
Summary of the method: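 Steps: plate p53RE-bla cells, incubate 5 h at 37 C; add compound in DMSO; add microsomes (0.5 mg/mL final) and NADPH (0.5 mg/mL final); incubate 16 h at 37 C; add LiveBLAzer, 2 h RT; read fluorescence.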

Measured: Potency

CC(=O)OCC(C)OC(C)=O (stereo unspecified)
not listed: [19] | [20]
inactive: all other assays above

NO
not listed: [13] | [20]
inactive: all other assays above

CCCCCCCCCCCCCCCBr
not listed: [5] | [19]
inactive: all other assays above

Cc1ccc(Cl)cc1N
not listed: [5] | [7] | [18] | [19]
inactive: all other assays above

CC1(C)C(=O)N(Br)C(=O)N1Br
not listed: [20]
inactive: all other assays above

CCC(=O)OCCC(C)CCC=C(C)C (stereo unspecified)
not listed: [11] | [19] | [20]
inactive: all other assays above

CCCCNc1cc(C(=O)O)cc(S(N)(=O)=O)c1Oc1ccccc1
not listed: [10] | [12] | [16] | [19] | [20]
inactive: all other assays above

From PubChem BioAssay (Tox21)
